Test results: the supplement of paper PMC10849652
About 7,900 targets were measured; listed, in parts, are those with a hit and a random draw of the rest. About 0.6% of all pairs of compound and target were hits.

Experiments:
Assay in all cases: log2 fold change, soluble protein after heating vs DMSO (PISA); higher = thermal stabilisation; K562 cells, 10 uM, 30 min; active = over 0.2 and 3.5 SD of the protein, either way, in both replicates (recomputed)
[1] = compound: COC1=CC=C(C=C1)CN2C=CC3=C2C=C(C=C3)C(=O)NO
Procedure, shortened: (§1)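 For each measurement, 10 μM compound was applied for 30 min to K562 cells at 2×10^6 cells/mL. Aliquots were heated for 3 min across 48°C-58°C, pooled, and extracted in PBS with 0.5% NP-40 at 4°C; the supernatant after 21,000xg for 90 min was soluble protein. This was quantified by TMTpro 16plex LC-MS/MS with channel sums equalised, and thermal stability was reported relative to control samples from duplicates, on a log2 fold-change scale.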

filanesib = compound: CON(C)C(=O)N1N=C(c2cc(F)ccc2F)S[C@@]1(CCCN)c1ccccc1 [filanesib]
Procedure, shortened: as §1

zotarolimus = compound: CO[C@H]1C[C@@H]2CC[C@@H](C)[C@@](O)(O2)C(=O)C(=O)N2CCCC[C@H]2C(=O)O[C@H]([C@H](C)C[C@@H]2CC[C@H](n3cnnn3)[C@H](OC)C2)CC(=O)[C@H](C)/C=C(\C)[C@@H](O)[C@@H](OC)C(=O)[C@H](C)C[C@H](C)/C=C/C=C/C=C/1C [zotarolimus]
Procedure, shortened: as §1

idasanutlin = compound: COc1cc(C(=O)O)ccc1NC(=O)[C@@H]1N[C@@H](CC(C)(C)C)[C@](C#N)(c2ccc(Cl)cc2F)[C@H]1c1cccc(Cl)c1F [idasanutlin]
Procedure, shortened: as §1

alisertib = compound: COc1cc(Nc2ncc3c(n2)-c2ccc(Cl)cc2C(c2c(F)cccc2OC)=NC3)ccc1C(=O)O [alisertib]
Procedure, shortened: as §1

[2] = compound: COc1cc2nc(-c3cc(F)ccc3O)nc(N[C@@H]3CNC[C@H]3C(C)(C)O)c2cc1OC
Procedure, shortened: as §1

gefitinib = compound: COc1cc2ncnc(Nc3ccc(F)c(Cl)c3)c2cc1OCCCN1CCOCC1 [gefitinib]
Procedure, shortened: as §1

[3] = compound: COc1cccc2cc(-c3nc([C@H]4CC[C@H](C(=O)O)CC4)n4ncnc(N)c34)[nH]c12
Procedure, shortened: as §1

lapatinib = compound: CS(=O)(=O)CCNCc1ccc(-c2ccc3ncnc(Nc4ccc(OCc5cccc(F)c5)c(Cl)c4)c3c2)o1 [lapatinib]
Procedure, shortened: as §1

pictilisib = compound: CS(=O)(=O)N1CCN(Cc2cc3nc(-c4cccc5[nH]ncc45)nc(N4CCOCC4)c3s2)CC1 [pictilisib]
Procedure, shortened: as §1

Measured: log2 fold change

GEMIN6 (UniProt Q8WXD5)
Chain of UniProt Q8WXD5 (Q8WXD5 whole entry, looked up): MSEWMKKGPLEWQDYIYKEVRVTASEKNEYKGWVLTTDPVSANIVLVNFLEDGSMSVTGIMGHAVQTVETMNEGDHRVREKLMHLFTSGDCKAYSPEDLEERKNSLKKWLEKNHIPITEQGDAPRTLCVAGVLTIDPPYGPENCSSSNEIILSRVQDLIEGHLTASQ
inactive: [1] 0.001 | filanesib 0.005 | zotarolimus 0.154 | idasanutlin 0.071 | alisertib -0.019 | [2] 0.006 | gefitinib -0.003 | [3] 0.096 | lapatinib -0.077 | pictilisib 0.064

HADHB (UniProt P55084)
inactive: [1] 0.248 | filanesib 0.094 | zotarolimus 0.038 | idasanutlin -0.263 | alisertib -0.026 | [2] 0.217 | gefitinib 0.17 | [3] -0.085 | lapatinib 0.086 | pictilisib 0.383

GMEB1 (UniProt Q9Y692)
inactive: [1] 0.049 | filanesib 0.205 | zotarolimus 0.042 | idasanutlin 0.027 | alisertib -0.041 | [2] -0.042 | gefitinib -0.049 | [3] 0.008 | lapatinib 0.031 | pictilisib -0.087

GLS isoform 3 (UniProt O94925)
inactive: [1] -0.021 | filanesib -0.029 | zotarolimus 0.008 | idasanutlin -0.26 | alisertib -0.003 | [2] 0.216 | gefitinib 0.041 | [3] 0.031 | lapatinib 0 | pictilisib 0.078

FIBP (UniProt O43427)
Chain of UniProt O43427 (O43427 whole entry, looked up): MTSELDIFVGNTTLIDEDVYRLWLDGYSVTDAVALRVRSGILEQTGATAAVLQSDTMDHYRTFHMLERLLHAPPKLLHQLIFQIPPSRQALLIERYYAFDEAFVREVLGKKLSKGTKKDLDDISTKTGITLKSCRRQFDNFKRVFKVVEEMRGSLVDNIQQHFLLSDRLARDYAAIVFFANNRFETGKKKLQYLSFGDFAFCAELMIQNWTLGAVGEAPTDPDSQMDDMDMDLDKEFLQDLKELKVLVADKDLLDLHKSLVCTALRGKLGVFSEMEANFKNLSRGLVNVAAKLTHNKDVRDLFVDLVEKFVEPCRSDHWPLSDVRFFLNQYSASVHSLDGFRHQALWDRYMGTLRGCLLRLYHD
inactive: [1] 0.083 | filanesib -0.051 | zotarolimus -0.047 | idasanutlin 0.03 | alisertib 0.016 | [2] 0.042 | [3] -0.084 | lapatinib 0.008 | pictilisib 0.185

FNTB (UniProt P49356)
inactive: [1] 0.088 | filanesib 0.26 | zotarolimus 0.159 | idasanutlin -0.024 | alisertib -0.074 | [2] -0.057 | gefitinib 0.02 | [3] 0.024 | lapatinib 0.18 | pictilisib -0.165

HNRNPF (UniProt P52597)
Chain of UniProt P52597 (P52597 whole entry, looked up): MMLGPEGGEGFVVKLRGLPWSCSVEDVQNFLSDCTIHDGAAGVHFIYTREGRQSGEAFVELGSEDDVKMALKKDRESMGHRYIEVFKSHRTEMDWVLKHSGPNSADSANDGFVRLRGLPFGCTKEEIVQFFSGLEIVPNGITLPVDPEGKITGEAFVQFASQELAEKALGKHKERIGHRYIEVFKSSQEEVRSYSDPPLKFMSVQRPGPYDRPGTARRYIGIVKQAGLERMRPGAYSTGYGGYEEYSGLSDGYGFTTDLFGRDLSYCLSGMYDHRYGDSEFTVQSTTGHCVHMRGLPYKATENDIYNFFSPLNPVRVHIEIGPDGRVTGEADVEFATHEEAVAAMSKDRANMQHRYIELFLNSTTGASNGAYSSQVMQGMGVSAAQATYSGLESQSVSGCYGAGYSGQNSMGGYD
inactive: [1] 0.059 | filanesib -0.03 | zotarolimus 0.046 | idasanutlin 0.073 | alisertib 0.03 | [2] -0.036 | gefitinib -0.034 | [3] -0.026 | lapatinib 0.008 | pictilisib -0.088

FUT8 (UniProt Q9BYC5)
inactive: [1] -0.156 | filanesib -0.043 | zotarolimus -0.019 | idasanutlin -0.066 | alisertib 0.022 | gefitinib 0.084 | [3] -0.03 | pictilisib -0.032

GTF2H3 (UniProt Q13889)
inactive: [1] -0.031 | filanesib 0.062 | zotarolimus -0.04 | idasanutlin -0.077 | alisertib -0.155 | [2] 0.016 | gefitinib 0 | [3] 0.041 | lapatinib 0.056 | pictilisib -0.089

GNAS (UniProt Q5JWF2)
inactive: [1] -0.048 | filanesib 0 | zotarolimus -0.03 | idasanutlin -0.048 | alisertib -0.09 | [2] 0.052 | gefitinib 0.108 | [3] -0.077 | lapatinib 0.02 | pictilisib 0.051

GNL1 (UniProt P36915)
inactive: [1] 0.047 | filanesib -0.066 | zotarolimus 0.049 | idasanutlin -0.056 | alisertib -0.107 | [2] 0.039 | gefitinib 0.031 | [3] 0.061 | lapatinib 0.011 | pictilisib 0.04

HECTD1 (UniProt Q9ULT8)
inactive: [1] -0.039 | filanesib 0.091 | zotarolimus 0.023 | idasanutlin 0.047 | alisertib 0.087 | [2] -0.04 | gefitinib -0.016 | [3] -0.132 | lapatinib 0.096 | pictilisib 0.02

GYG1 (UniProt P46976)
inactive: [1] 0.08 | filanesib 0.124 | zotarolimus 0.036 | idasanutlin 0.15 | alisertib -0.133 | [2] -0.163 | gefitinib -0.028 | [3] -0.195 | lapatinib 0.051
active: pictilisib 0.376

FBL (UniProt P22087)
inactive: [1] -0.154 | filanesib 0.664 | zotarolimus 0.034 | idasanutlin 0.441 | alisertib 0.006 | [2] 0.077 | gefitinib 0.059 | [3] -0.069 | lapatinib 0.11 | pictilisib -0.093

GAK (UniProt O14976)
inactive: [1] -0.013 | filanesib 0.024 | zotarolimus 0.033 | idasanutlin -0.748 | alisertib -0.025 | [2] 1.44 | gefitinib 0.84 | [3] -0.107 | lapatinib 0.143 | pictilisib 0.226

GYS1 (UniProt P13807)
Chain of UniProt P13807 (P13807 whole entry, looked up): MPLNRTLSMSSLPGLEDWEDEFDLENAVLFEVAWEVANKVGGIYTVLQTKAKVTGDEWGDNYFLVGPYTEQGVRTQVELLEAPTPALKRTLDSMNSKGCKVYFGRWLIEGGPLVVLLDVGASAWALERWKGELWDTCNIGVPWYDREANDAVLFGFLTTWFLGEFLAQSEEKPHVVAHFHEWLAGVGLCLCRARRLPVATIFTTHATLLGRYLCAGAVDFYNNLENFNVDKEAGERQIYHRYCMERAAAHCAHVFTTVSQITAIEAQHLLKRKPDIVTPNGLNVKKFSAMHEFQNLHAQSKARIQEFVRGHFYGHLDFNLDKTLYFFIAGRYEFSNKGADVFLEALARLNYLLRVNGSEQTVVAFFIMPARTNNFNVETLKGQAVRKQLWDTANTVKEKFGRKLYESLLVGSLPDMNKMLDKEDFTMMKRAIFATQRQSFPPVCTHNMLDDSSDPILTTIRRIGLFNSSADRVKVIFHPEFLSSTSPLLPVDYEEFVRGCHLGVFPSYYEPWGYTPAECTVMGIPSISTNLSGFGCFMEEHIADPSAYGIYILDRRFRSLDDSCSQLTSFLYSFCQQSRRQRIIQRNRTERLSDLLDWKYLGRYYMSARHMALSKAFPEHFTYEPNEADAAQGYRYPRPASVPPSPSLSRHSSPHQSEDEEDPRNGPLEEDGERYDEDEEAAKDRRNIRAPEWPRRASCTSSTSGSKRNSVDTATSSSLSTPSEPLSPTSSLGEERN
inactive: [1] -0.045 | filanesib 0.045 | zotarolimus 0.124 | idasanutlin 0.462 | alisertib -0.026 | [2] -0.109 | gefitinib -0.006 | [3] -0.165 | lapatinib 0.013 | pictilisib 0.219

HNRNPUL2 (UniProt Q1KMD3)
inactive: [1] -0.012 | filanesib 0.156 | zotarolimus -0.015 | idasanutlin 0.083 | alisertib -0.026 | [2] 0.105 | gefitinib -0.02 | [3] 0.005 | lapatinib -0.018 | pictilisib 0.035

HNRNPH2 (UniProt P55795)
inactive: [1] 0.003 | filanesib 0.033 | zotarolimus 0.079 | idasanutlin 0.001 | alisertib 0.058 | [2] -0.231 | gefitinib 0.02 | [3] -0.079 | lapatinib 0.057 | pictilisib -0.021

GSE1 (UniProt Q14687)
inactive: zotarolimus -0.063 | gefitinib 0.224

HEATR3 (UniProt Q7Z4Q2)
inactive: [1] 0.027 | filanesib 0.007 | zotarolimus -0.004 | alisertib 0.099 | [2] -0.083 | gefitinib 0.072 | [3] 0.046 | lapatinib 0.004 | pictilisib -0.134

GPD1 (UniProt P21695)
inactive: filanesib -0.083 | zotarolimus 0.022 | idasanutlin -0.289 | alisertib 0.077 | [2] -0.051 | gefitinib 0.368 | [3] 0.111 | lapatinib 0.015 | pictilisib 0.203

GINS2 (UniProt Q9Y248)
Chain of UniProt Q9Y248 (Q9Y248 whole entry, looked up): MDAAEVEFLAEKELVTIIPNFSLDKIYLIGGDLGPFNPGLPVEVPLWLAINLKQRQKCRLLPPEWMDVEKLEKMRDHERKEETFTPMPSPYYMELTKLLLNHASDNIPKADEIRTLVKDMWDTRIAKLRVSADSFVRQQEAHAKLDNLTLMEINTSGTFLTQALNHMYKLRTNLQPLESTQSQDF
inactive: [1] 0.057 | filanesib -0.021 | zotarolimus 0.29 | alisertib -0.069 | [2] 0.025 | gefitinib 0.035 | [3] -0.089 | lapatinib -0.026 | pictilisib -0.119

GOLGA6B (UniProt A6NDN3)
inactive: [1] 0.088 | filanesib -0.115 | alisertib -0.092 | gefitinib 0.012 | [3] 0.102 | pictilisib 0.144

HSPA2 (UniProt P54652)
Chain of UniProt P54652 (P54652 whole entry, looked up): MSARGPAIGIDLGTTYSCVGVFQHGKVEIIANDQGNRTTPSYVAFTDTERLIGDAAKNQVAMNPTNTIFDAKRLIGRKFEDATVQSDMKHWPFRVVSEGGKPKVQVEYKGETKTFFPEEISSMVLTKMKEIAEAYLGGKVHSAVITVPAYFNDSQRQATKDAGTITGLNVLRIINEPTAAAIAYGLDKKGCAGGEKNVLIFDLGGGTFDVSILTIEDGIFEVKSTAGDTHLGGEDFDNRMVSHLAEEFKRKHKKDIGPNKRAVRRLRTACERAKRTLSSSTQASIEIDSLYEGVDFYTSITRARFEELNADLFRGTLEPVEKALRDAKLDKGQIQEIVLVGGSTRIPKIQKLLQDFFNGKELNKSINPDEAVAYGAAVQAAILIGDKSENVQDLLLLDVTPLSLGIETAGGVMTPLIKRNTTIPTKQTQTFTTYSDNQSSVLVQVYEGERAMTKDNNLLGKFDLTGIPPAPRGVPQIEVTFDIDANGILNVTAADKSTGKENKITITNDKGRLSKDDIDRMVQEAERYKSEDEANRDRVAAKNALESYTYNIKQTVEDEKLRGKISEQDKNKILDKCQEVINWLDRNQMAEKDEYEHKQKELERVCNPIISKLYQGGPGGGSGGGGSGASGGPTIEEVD
inactive: [1] -0.103 | filanesib 0.026 | idasanutlin 0.032 | alisertib -0.077 | gefitinib 0.005 | [3] 0.076

HNRNPK isoform 3 (UniProt P61978)
inactive: [1] -0.025 | filanesib 0.077 | alisertib -0.063 | gefitinib -0.066 | [3] 0.005 | pictilisib 0.057

HAUS4 (UniProt Q9H6D7)
Chain of UniProt Q9H6D7 (Q9H6D7 whole entry, looked up): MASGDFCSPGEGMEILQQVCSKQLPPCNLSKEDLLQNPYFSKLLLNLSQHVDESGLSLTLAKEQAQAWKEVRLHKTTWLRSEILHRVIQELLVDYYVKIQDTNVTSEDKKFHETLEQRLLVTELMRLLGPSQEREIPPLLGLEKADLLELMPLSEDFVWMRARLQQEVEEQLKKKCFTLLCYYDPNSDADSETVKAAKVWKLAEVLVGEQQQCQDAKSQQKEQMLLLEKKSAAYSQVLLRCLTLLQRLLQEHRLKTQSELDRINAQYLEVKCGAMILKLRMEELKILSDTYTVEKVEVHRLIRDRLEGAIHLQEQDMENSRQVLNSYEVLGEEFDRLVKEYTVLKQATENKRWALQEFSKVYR
inactive: filanesib 0.245 | zotarolimus 0.05 | idasanutlin 0.126 | alisertib -0.103 | [2] 0.024 | gefitinib -0.086 | [3] 0.323 | lapatinib -0.038 | pictilisib -0.162

GBE1 (UniProt Q04446)
Chain of UniProt Q04446 (Q04446 whole entry, looked up): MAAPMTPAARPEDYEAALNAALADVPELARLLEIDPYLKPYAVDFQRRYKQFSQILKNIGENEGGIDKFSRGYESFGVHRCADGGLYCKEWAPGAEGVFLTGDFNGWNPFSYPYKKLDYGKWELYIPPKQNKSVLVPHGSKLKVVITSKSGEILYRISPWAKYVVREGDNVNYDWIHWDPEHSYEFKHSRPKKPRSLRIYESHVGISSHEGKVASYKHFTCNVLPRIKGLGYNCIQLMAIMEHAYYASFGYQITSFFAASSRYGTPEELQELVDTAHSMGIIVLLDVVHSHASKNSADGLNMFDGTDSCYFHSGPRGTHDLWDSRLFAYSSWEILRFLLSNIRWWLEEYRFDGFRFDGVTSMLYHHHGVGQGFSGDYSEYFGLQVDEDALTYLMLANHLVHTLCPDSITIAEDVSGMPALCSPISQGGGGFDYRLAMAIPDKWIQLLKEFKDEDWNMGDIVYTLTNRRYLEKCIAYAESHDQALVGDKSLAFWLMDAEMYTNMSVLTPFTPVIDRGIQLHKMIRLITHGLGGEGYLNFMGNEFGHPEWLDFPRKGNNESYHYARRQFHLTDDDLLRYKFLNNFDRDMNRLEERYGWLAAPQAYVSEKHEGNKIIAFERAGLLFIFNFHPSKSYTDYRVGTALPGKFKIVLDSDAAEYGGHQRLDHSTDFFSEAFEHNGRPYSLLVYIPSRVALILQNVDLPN
inactive: [1] 0.048 | zotarolimus 0.045 | idasanutlin 0.002 | alisertib 0.019 | [2] -0.168 | [3] -0.102 | lapatinib -0.022

HBZ, A0A494C057
inactive: alisertib 1.67 | gefitinib 0.151 | [3] 0.009

FASTKD1 (UniProt Q53R41)
Chain of UniProt Q53R41 (Q53R41 whole entry, looked up): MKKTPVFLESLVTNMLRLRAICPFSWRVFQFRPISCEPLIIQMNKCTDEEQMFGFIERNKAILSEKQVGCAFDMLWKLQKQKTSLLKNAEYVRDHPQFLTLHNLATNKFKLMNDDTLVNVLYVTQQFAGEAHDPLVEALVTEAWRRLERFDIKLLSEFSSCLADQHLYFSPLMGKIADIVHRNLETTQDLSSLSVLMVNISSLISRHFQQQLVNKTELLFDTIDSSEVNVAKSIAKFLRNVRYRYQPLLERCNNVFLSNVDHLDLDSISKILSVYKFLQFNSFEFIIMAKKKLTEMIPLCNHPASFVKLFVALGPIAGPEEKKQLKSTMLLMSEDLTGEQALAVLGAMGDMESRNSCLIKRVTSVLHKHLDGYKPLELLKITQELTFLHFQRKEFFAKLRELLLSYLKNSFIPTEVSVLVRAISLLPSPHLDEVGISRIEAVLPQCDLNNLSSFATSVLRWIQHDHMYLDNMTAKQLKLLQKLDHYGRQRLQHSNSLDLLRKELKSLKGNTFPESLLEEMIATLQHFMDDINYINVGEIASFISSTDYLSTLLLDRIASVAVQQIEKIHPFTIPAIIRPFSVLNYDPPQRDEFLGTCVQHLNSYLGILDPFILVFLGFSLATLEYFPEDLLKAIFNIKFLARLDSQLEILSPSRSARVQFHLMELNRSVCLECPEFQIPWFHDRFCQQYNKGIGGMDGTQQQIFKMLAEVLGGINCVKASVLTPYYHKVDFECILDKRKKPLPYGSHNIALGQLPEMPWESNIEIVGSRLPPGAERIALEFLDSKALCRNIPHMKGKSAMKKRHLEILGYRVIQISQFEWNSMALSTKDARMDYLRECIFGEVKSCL
inactive: [1] -0.037 | filanesib -0.011 | zotarolimus -0.192 | idasanutlin -0.028 | gefitinib 0.473 | pictilisib 0.127

GPS2 (UniProt Q13227)
Chain of UniProt Q13227 (Q13227 whole entry, looked up): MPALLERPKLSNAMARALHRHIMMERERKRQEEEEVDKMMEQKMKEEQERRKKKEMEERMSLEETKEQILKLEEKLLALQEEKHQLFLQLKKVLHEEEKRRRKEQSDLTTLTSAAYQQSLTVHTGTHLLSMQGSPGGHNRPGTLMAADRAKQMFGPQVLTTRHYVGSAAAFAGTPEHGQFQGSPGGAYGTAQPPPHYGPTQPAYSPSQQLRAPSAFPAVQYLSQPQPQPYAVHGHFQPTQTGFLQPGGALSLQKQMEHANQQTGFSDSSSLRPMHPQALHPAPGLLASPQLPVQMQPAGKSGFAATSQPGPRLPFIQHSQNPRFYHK
inactive: [1] -0.108 | filanesib 0.018 | alisertib -0.067 | [2] 0.135 | gefitinib 0.008 | [3] 0.152 | lapatinib -0.044

FGG (UniProt P02679)
inactive: [2] -0.068 | lapatinib -0.001 | pictilisib -0.367

H3-3A (UniProt P84243)
inactive: filanesib -0.187 | zotarolimus 0.009 | alisertib 0.098 | [2] 0.179 | gefitinib 0.035 | [3] -0.062 | lapatinib -0.042
